In PubChem BioAssay (NCI) one finds growth data, which are given here for nine compounds.

This is part of a sample that, as a whole, favours compounds with a hit. Of some 83,000 tested, about 20% had one in any assay.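 Results are percent growth after 48 hours of single-concentration exposure. 100 means growth as in untreated cells, lower positive values show inhibition; negative values down to -100 show cell death.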 Unmarked numbers belong to inactive results. The source made the active and inactive calls. Rule for the calls: active = growth percent below 10; inactive = the rest.

Test in all cases: NCI-60 one-dose screen, 48 h (100 = growth as untreated, 0 = no growth, -100 = all killed)
In one test the test system is HCT-15 colon. The note with it: 10 µM unless noted.
For the next test, the system named is HT29 colon. The note with it: 10 µM unless noted.
A further test concerns SNB-75 CNS. Conditions: 10 µM unless noted.
For another test, the system named is SNB-19 CNS. The note with it: 10 µM unless noted.
The next test has as its system U251 CNS. The note with it: 10 µM unless noted.
A further test deals with PC-3 prostate. Conditions: 10 µM unless noted.
The subject of a further test is SK-MEL-5 melanoma. The note with it: 10 µM unless noted.
The next test has as its system UACC-62 melanoma. Conditions: 10 µM unless noted.
Another test has as its system LOX IMVI melanoma. Conditions: 10 µM unless noted.
The next test has as its system SK-MEL-28 melanoma. Conditions: 10 µM unless noted.
The next test has as its system EKVX NSCLC. The note with it: 10 µM unless noted.
A further test concerns SN12C renal. The note with it: 10 µM unless noted.
The next test has as its system UO-31 renal. Conditions: 10 µM unless noted.
Another test has as its system TK-10 renal. Conditions: 10 µM unless noted.
Another test relates to ACHN renal. Conditions: 10 µM unless noted.
The next test deals with CAKI-1 renal. Conditions: 10 µM.
Another test deals with A498 renal. The note with it: 10 µM unless noted.
The next test relates to CCRF-CEM leukemia. The note with it: 10 µM unless noted.
Another test has as its system SK-MEL-2 melanoma. Conditions: 10 µM unless noted.
Another test deals with MOLT-4 leukemia. The note with it: 10 µM unless noted.

As to `COc1ccc(/C(C)=C(\c2ccc(Cl)cc2)c2ccc(OCCN)cc2)cc1`, the growth in the test with HCT-15 colon is 40.5%; with HT29 colon, 0.975% (active); with SNB-75 CNS, 88.9%; with SNB-19 CNS, 87.8%; in the test on U251 CNS, 61.9%; with PC-3 prostate, 78.9%. Also, the growth with SK-MEL-5 melanoma is 96.7%; in the test on UACC-62 melanoma, 98.5%; with LOX IMVI melanoma, 0.915% (active); in the test with SK-MEL-28 melanoma, 86.1%; in the test on EKVX NSCLC it was 87.2%; in the test on SN12C renal, 78.3%. Moreover, the growth is 60.8% with UO-31 renal; 119% in the test on TK-10 renal; 84.9% in the test with ACHN renal; 67.3% with CAKI-1 renal; 90.1% in the test on A498 renal; 66.1% in the test on CCRF-CEM leukemia.

As to `COc1cc2c3c(n(CCCNCC4CC4)c(=O)c2cc1OC)-c1cc2c(cc1C3=O)OCO2`, the growth is -72.2% (active) with HCT-15 colon; -70.6% (active) with HT29 colon; 66.8% with SNB-75 CNS; 42.3% in the test on SNB-19 CNS; -95.7% (active) with U251 CNS; 40% in the test on PC-3 prostate. The growth is 53.2% in the test with SK-MEL-5 melanoma; 45.7% in the test with UACC-62 melanoma; -77.7% (active) with LOX IMVI melanoma; 89.7% with SK-MEL-28 melanoma; 66% in the test on EKVX NSCLC; 44.6% in the test with SN12C renal. Moreover, the growth is 49.8% with UO-31 renal; 72.5% in the test on TK-10 renal; -73.1% (active) in the test on ACHN renal; -72.5% (active) in the test on CAKI-1 renal; 68.6% in the test on A498 renal; -9.44% (active) in the test with CCRF-CEM leukemia.

For `Cn1nc(Nc2ccccc2)c(C(=O)NN)c1N`, the growth was 97.8% in the test with HCT-15 colon; 103% with HT29 colon; 81.6% with SNB-75 CNS; 101% in the test with SNB-19 CNS; 102% in the test on U251 CNS; 95.1% in the test on PC-3 prostate. Also, the growth is 99.3% in the test with SK-MEL-5 melanoma; 96.8% in the test with UACC-62 melanoma; 97.2% in the test on LOX IMVI melanoma; 103% in the test on SK-MEL-28 melanoma; 103% in the test with SK-MEL-2 melanoma; 97.3% in the test with SN12C renal. For the same compound, the growth was 81.5% in the test with UO-31 renal; 118% in the test with TK-10 renal; 97.4% with ACHN renal; 94.1% in the test on CAKI-1 renal; 97.2% with A498 renal; 91.1% in the test with CCRF-CEM leukemia. Further, in the test on MOLT-4 leukemia, the growth is 104%.

On to `COC(=O)c1nc(-c2ccc(C)cc2)oc1S(=O)(=O)N1CCN(c2oc(-c3ccccc3)nc2C#N)CC1`, for which the growth in the test on HCT-15 colon is 98.6%; in the test on HT29 colon, 111%; with SNB-75 CNS it was 100%; with SNB-19 CNS, 94.6%; with U251 CNS, 99.4%; in the test with PC-3 prostate, 99%. In addition, the growth in the test with SK-MEL-5 melanoma is 100%; in the test with UACC-62 melanoma, 92%; with LOX IMVI melanoma, 89.7%; in the test with SK-MEL-28 melanoma it was 99.6%; in the test on EKVX NSCLC, 106%; in the test with SN12C renal, 100%. Also, the growth is 94% with UO-31 renal; 111% in the test with TK-10 renal; 100% in the test on ACHN renal; 97.4% in the test with CAKI-1 renal; 85.8% in the test with A498 renal; 39.8% with CCRF-CEM leukemia.

As to `Cn1cc(-c2nn3c(=O)cc(-c4ccccc4)nc3s2)c2cc(F)ccc21`, the growth with HCT-15 colon was 29.6%; with HT29 colon, 33.3%; in the test with SNB-75 CNS, 30.9%; with SNB-19 CNS it was 65.6%; in the test with U251 CNS, 48.5%; in the test with PC-3 prostate it was 34.8%. Also, the growth with SK-MEL-5 melanoma was 43.8%; in the test with UACC-62 melanoma, 33.9%; with LOX IMVI melanoma it was 59.3%; in the test on SK-MEL-28 melanoma, 45.2%; in the test with EKVX NSCLC, 64.3%; in the test on SN12C renal, 69.6%. For the same compound, the growth with UO-31 renal is 57.1%; in the test on TK-10 renal it was 85.6%; with ACHN renal, 37.7%; with CAKI-1 renal, 31.6%; in the test with A498 renal, 62.5%; with CCRF-CEM leukemia it was 52.8%.

As to `COc1ccc2c(c1)c(-c1nn3c(=O)cc(-c4ccccc4)nc3s1)cn2C`, the growth in the test on HCT-15 colon is 34.7%; in the test with HT29 colon, 10.5%; in the test on SNB-75 CNS, 14.9%; with SNB-19 CNS, 39.1%; in the test with U251 CNS, 26.8%; in the test on PC-3 prostate, 32.4%. The growth in the test on SK-MEL-5 melanoma is 38.7%; with UACC-62 melanoma, 24.2%; in the test with LOX IMVI melanoma, 37.9%; in the test with SK-MEL-28 melanoma, 51.5%; with EKVX NSCLC, 85.3%; in the test on SN12C renal, 45.2%. In addition, the growth is 38.1% with UO-31 renal; 64.1% with TK-10 renal; 44.3% in the test with ACHN renal; 46.6% in the test on CAKI-1 renal; 4.32% (active) with A498 renal; 34.7% with CCRF-CEM leukemia.

`COc1ccc([C@H]2[C@H](O)C(=O)N2c2cc(OC)c(OC)c(OC)c2)cc1`: the growth is 9.24% (active) in the test on HCT-15 colon; -2.31% (active) in the test with HT29 colon; 49.6% in the test with SNB-75 CNS; 29% in the test on SNB-19 CNS; 8.04% (active) in the test with U251 CNS; 13.9% in the test with PC-3 prostate. The growth in the test with SK-MEL-5 melanoma is 0.112% (active); in the test with UACC-62 melanoma, 20.6%; with LOX IMVI melanoma it was 15.1%; with SK-MEL-28 melanoma, 62.8%; with EKVX NSCLC, 44.4%; in the test on SN12C renal, 20.3%. For the same compound, the growth in the test with UO-31 renal was 32.4%; in the test on TK-10 renal, 69.8%; in the test with ACHN renal, 26.8%; in the test on CAKI-1 renal it was 28.4%; in the test on A498 renal it was -17.5% (active); in the test with CCRF-CEM leukemia, 26.7%.

As to `O=c1cc(-c2ccccc2)nc2sc(-c3c[nH]c4ccc(Br)cc34)nn12`, the growth in the test with HCT-15 colon is 91.6%; with HT29 colon it was 102%; in the test on SNB-75 CNS it was 108%; with SNB-19 CNS, 88.4%; in the test on U251 CNS, 100%; in the test on PC-3 prostate, 85.4%. Besides, the growth in the test on SK-MEL-5 melanoma was 98.9%; with UACC-62 melanoma, 87.4%; in the test with LOX IMVI melanoma it was 102%; with SK-MEL-28 melanoma it was 93.9%; with EKVX NSCLC, 91.2%; in the test on SN12C renal, 94.9%. The growth is 79.6% in the test on UO-31 renal; 110% in the test with TK-10 renal; 96.3% in the test with ACHN renal; 91.4% in the test with CAKI-1 renal; 85.5% in the test with A498 renal; 123% in the test on CCRF-CEM leukemia.

Regarding `COc1cnc2c(c1)C(=O)c1c-2n(CCCNCC2CC2)c(=O)c2cc(F)ccc12`, the growth in the test with HCT-15 colon is 0.625% (active); in the test with HT29 colon, -62.7% (active); in the test on SNB-75 CNS, -7.63% (active); in the test with SNB-19 CNS, 4.94% (active); with U251 CNS, -50.4% (active); with PC-3 prostate, 9.61% (active). Further, the growth with SK-MEL-5 melanoma is -82.8% (active); in the test with UACC-62 melanoma, -56.2% (active); in the test with LOX IMVI melanoma, -59.4% (active); in the test with SK-MEL-28 melanoma it was 22.8%; in the test with EKVX NSCLC, 13.3%; in the test on SN12C renal it was 0.563% (active). In addition, the growth with UO-31 renal was -81.7% (active); with TK-10 renal it was -32.9% (active); with ACHN renal, -62% (active); in the test on CAKI-1 renal, -27.2% (active); in the test on A498 renal, -31% (active); in the test on CCRF-CEM leukemia, -2.04% (active).
